# Compound activity: PubChem BioAssay, several laboratories
# NRP1-CendR mod: modulators of CendR peptide binding to human neuropilin-1 | O14786 | FAM-RPARPAR peptide binding to NRP-1, fluorescence polarization | inhibition, % at 25 µM | 360,000 tested, 0.85% active;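 active means inhibition or corrected inhibition above about 18%, plus a signal ratio from 0.5 to 1.5, limit read from the data, passing the limit was not always enough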
# APOBEC3G inh: inhibitors of human APOBEC3G DNA deaminase; Q9HC16; inhibition, % at 20 µM; 330,000 tested, 0.28% active; AID 493012; recombinant A3G, ssDNA deamination FAM/TAMRA fluorescence;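 active means inhibition of at least 40% at 20 µM, with no more than 30% in the related APOBEC3A deaminase screen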;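 further: plate controls were DMSO wells with A3G for no effect and wells lacking A3G enzyme for full effect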
# Target sequence (Q9HC16 whole entry, looked up): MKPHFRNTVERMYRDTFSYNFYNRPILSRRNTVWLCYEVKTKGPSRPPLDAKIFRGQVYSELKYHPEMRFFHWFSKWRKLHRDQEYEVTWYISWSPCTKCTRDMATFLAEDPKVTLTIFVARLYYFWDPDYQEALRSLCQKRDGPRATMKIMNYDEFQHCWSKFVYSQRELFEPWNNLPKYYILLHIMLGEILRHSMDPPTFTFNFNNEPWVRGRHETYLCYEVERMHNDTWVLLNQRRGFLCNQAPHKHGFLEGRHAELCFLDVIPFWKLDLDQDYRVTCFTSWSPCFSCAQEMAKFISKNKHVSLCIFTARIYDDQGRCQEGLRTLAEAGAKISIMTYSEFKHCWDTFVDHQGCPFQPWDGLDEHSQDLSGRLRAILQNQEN
# M18AAP inhibitor: PfM18AAP enzyme inhibition; 290,000 tested, 1.2% active; recombinant PfM18AAP, H-Glu-NHMec fluorogenic cleavage; AID 1822; inhibition, % at 7.35 µM;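 active means inhibition above the campaign mean inhibition over all tested compounds plus 3 SD, cut at about 28% in these data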;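 further: 0% = plate median of test compound wells and 100% = 2 mM ZnCl2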
# A3A deaminase: blocks human APOBEC3A ssDNA deamination; inhibition, % at 20 µM; recombinant A3A, FAM/TAMRA ssDNA deamination fluorescence; AID 493011; P31941; 330,000 tested, 0.41% active;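 active means at least 40% inhibition at 20 µM here, with at most 30% in a related deaminase screen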;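 further: plate controls were A3A with DMSO for no effect and wells lacking A3A enzyme for full effect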
# Target sequence (P31941 whole entry, looked up): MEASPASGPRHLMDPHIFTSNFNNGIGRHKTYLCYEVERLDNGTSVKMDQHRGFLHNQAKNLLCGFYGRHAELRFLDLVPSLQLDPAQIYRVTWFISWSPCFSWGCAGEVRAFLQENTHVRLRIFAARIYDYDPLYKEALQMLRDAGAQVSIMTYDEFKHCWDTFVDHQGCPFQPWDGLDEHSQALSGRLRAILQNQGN
# ALR inh: human ALR oxidase inhibition via reduced H2O2; inhibition, % (concentration not given with the values); 290,000 tested, 3.8% active; purified ALR, DTT oxidation, H2O2 HRP-luminol luminescence; AID 485317; P55789;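 active means mean replicate inhibition above about 79%, with every replicate also reaching it, limit read from the data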
# CR mimetic SO: caloric restriction mimetics inhibiting age-related superoxide in yeast. S. cerevisiae aged cells, superoxide DHE fluorescence; hits give low values. 330,000 tested, 0.18% active. superoxide response (% of plate mean), % at 10 µM;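 active means superoxide response under a set limit, about three screen SD below normal, cut at about 65% in these data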;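 further: yeast aged for seven days with compound at 30 °C before DHE staining; 100% = average MFI of all compound-treated wells on the plate with controls excluded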
# * hit, by the source's call; nt = no result given. A selection: hits, their analogues and other compounds. The true share with any hit is near 5.2%.
SMILES,NRP1-CendR mod,APOBEC3G inh,M18AAP inhibitor,A3A deaminase,ALR inh,CR mimetic SO
CCC(=O)OCCNc1cc(Sc2nccn2C)c2nonc2c1[N+](=O)[O-],0.7,nt,-35.7,nt,97.1*,114.3
CCN(CC)S(=O)(=O)c1ccc(NC(=O)c2ccc(N(C)S(C)(=O)=O)cc2)cc1,-3.4,-5.7,2.3,-3.6,nt,91.7
COC(=O)CSCC(=O)Nc1nnc(-c2ccccc2C)s1,-0.4,-9.0,-1.0,0.9,-2.7,96.0
C[C@H](N)c1nnc(SCc2c(Cl)cccc2Cl)o1,-10.5,4.8,-5.1,2.7,-5.4,94.2
COc1ccc(-n2ccnc2SCC(=O)Nc2ccc(OC)cc2OC)cc1,-2.7,-0.1,3.1,-1.0,-6.4,84.7
O=C(COC(=O)COc1ccc(Nc2ccccc2)cc1)NCc1ccco1,9.8,1.3,21.9,5.1,99.7*,100.6
Cc1c(Cl)cccc1NC(=S)NNc1ncc(C(F)(F)F)cc1Cl,-1.1,0.2,13.9,-0.8,3.7,114.5
O=C(NNC(=S)NC(=O)c1cccnc1)c1ccccc1,16.3,2.4,19.2,0.8,15.4,96.5
CN(C(=O)COC(=O)C1CCN(S(=O)(=O)c2c(Cl)cccc2Cl)CC1)C1CCS(=O)(=O)C1 (stereo not drawn),7.2,8.8,nt,1.5,nt,104.6
Cc1ccc(C2=Nn3c(COc4ccc(Cl)cc4)nnc3SC2CC(=O)O)cc1 (stereo not drawn),-12.9,-11.0,-0.7,8.4,97.5*,113.7
c1ccc(-c2cc3ccccc3nc2N2CCCC2)cc1,-6.5,-4.5,-9.8,-2.0,nt,96.2
COc1cc(/C=C2/C(=O)N(c3cccc(Br)c3)N=C2C)cc(OC)c1O,-167.7,-4.3,19.8,-2.3,92.1*,90.5
Cc1ccc(N=C2C(=S)N(c3ccc(C)cc3)C(=N)N2/N=C/c2ccc(Cl)cc2)cc1,-2.1,8.3,0.4,6.3,95.8*,106.0
O=c1c2ccccc2nc(N/N=C/c2ccc(O)cc2)n1O,16.2,-5.1,17.1,-6.3,66.0,90.6
COc1ccccc1CNC(=O)c1cc(-c2ccccc2)nn1Cc1cc(C)no1,27.4*,-1.1,nt,-2.3,-4.0,nt
Cc1nc(N2CCOCC2)nc(N2CCN(c3ccccc3)CC2)c1[N+](=O)[O-],-8.7,-2.9,-7.8,-0.1,0.9,100.8
CCOC(=O)/C(=N\Nc1ccc(Br)cc1)N1CC(C)OC(C)C1 (stereo not drawn),1.0,-6.2,8.0,-0.7,99.6*,108.1
CCN(CCCNC(=O)CCCN1C(=O)COc2ccc(C)cc21)c1cccc(C)c1,-0.1,-2.7,2.3,0.7,98.1*,93.5
O=C1Nc2ccccc2Nc2ncccc21,14.0,-5.7,-1.8,-1.9,nt,96.1
C/C(=N\Nc1nc(C)cc(-c2ccccc2)n1)c1cccc(N)c1,5.9,-1.3,0.5,-3.7,99.0*,98.4
COc1cccc(NC2C=CS(=O)(=O)C2)c1 (stereo not drawn),-6.2,-1.9,-14.9,-2.3,nt,117.9
S=C(Nc1ccc(N2CCOCC2)cc1)Nc1ccc2snnc2c1,8.8,-1.1,30.1*,0.9,94.9*,87.4
Cc1ccc(-c2noc(CSc3ccccc3)n2)cc1,-1.5,-1.7,-0.9,-0.2,-3.4,97.5
Cc1csc(NC(=O)c2ccco2)c1C(=O)c1ccccc1,-9.2,-7.9,-10.7,-3.4,43.1,107.5
CN(C)c1ccc(C(=S)Nc2ccccc2)cc1,13.0,-1.2,-0.6,1.7,nt,103.5
SMILES,NRP1-CendR mod,APOBEC3G inh,M18AAP inhibitor,A3A deaminase,ALR inh,CR mimetic SO
C=CCOc1ccccc1CNc1ccccc1C,-5.9,-4.6,-1.7,8.6,71.9,93.7
O=C(c1ccccc1)C(CCC(CN1CCOCC1)C(=O)c1ccccc1)CN1CCOCC1 (stereo not drawn),2.0,-4.7,-23.1,-2.6,97.9*,85.5
CCOC(=O)C1CCN(C(=O)COc2ccc(Br)cc2)CC1,-5.3,-2.3,-5.3,-1.3,-35.8,103.3
COC(=O)c1ccc(CSc2nccn2C)cc1,9.9,-6.8,2.2,-1.7,nt,107.8
Nc1ccc(-c2nc3ccccc3[nH]2)cc1,-6.4,-4.4,2.4,-4.4,98.1*,85.6
FC(F)(F)c1cccc(NC(=S)NCCc2ccccn2)c1,2.4,-9.2,-13.0,-2.6,77.4*,101.9
Cc1cc(SCNC(=O)c2ccccc2)nc(C(C)C)n1,8.3,-8.6,-3.2,0.8,98.5*,92.5
O=C(Nc1cccc(F)c1)N1CCN(C/C=C/c2ccccc2)CC1,6.0,-6.5,7.7,-3.1,-4.0,93.8
Clc1ccc(C2=CC(c3ccco3)n3ncnc3N2)cc1 (stereo not drawn),111.3,-18.7,9.8,-12.4,34.5,99.1
FC(F)(F)c1ccc2c(c1)NCC1CCCN21 (stereo not drawn),-11.7,-12.5,15.1,-6.7,97.8*,109.5
Cc1nn2c(NCCOCCO)c3c(nc2c1-c1ccccc1)CCCC3,-2.0,-6.5,0.6,-0.1,86.4*,106.7
COCCCNC(=O)c1ccccc1Oc1ccccc1,6.2,-8.1,-17.7,-3.5,98.0*,93.5
COc1cc(NC(=O)CN2C(=O)COc3ccc(S(=O)(=O)N4CCCCC4)cc32)cc(OC)c1,2.5,-8.7,1.7,-6.2,-5.0,105.1
COc1ccc(C(Nc2ccccn2)c2oc(CO)cc(=O)c2O)cc1 (stereo not drawn),-6.2,-2.7,-0.1,-0.9,97.9*,102.7
CCOC(=O)Cc1cc(=O)n2[nH]c(C)c(-c3ccc(OC)cc3)c2n1,-10.8,-6.0,-14.1,-5.2,91.3*,90.0
COc1ccc(-c2cc(C(F)F)nc(-n3nc(C)cc3C)n2)cc1,1.0,-5.9,-8.3,-5.3,-2.5,99.9
OCCOCCn1c(C(CO)Nc2nc(-c3cccc(Br)c3)cs2)nc2ccccc21 (stereo not drawn),22.9*,-13.1,nt,-7.5,nt,108.0
CCC(=O)Nc1nc(-c2ccc3c(c2)OCCO3)cs1,-0.1,-10.1,3.4,-5.0,86.1*,96.4
COc1ccc(NC2CCCN(C(=O)CCN3CCCC3=O)C2)cc1 (stereo not drawn),0.3,-12.6,-2.1,-5.4,98.4*,84.8
COc1ccc(S(=O)(=O)Cc2ccc(C(=O)N3CCN(C4CCCCC4)CC3)o2)cc1,2.9,-4.6,-6.8,-0.4,91.7*,98.1
Cc1ccc2nc3c(cc(C(=O)NCC4CCCO4)c(=N)n3CCCOC(C)C)c(=O)n2c1 (stereo not drawn),-23.6,2.1,3.2,3.0,nt,83.0
CCOc1ccc(OCC(=O)OCn2c(SC)nnc(C)c2=O)cc1,-1.9,-4.9,5.8,4.1,nt,93.1
CCOC(=S)SCC(=O)Nc1ncc(C)s1,12.3,13.1,9.4,8.9,99.4*,99.7
Cc1cc(C)cc(C(=O)NC(CC(N)=O)c2ccc(N3CCC(Cc4ccccc4)CC3)c([N+](=O)[O-])c2)c1 (stereo not drawn),-8.4,20.6,0.6,2.5,2.0,96.1
O=C(O)CC12C[C@H]3C[C@@H](C1)CC(n1ncc(N4CCN(c5ccccc5)CC4)c(Cl)c1=O)(C3)C2,-3.7,-6.9,-4.2,-5.0,98.3*,86.0
COc1ccc(NC(=O)CSc2nnc(CCC(=O)O)c(=O)n2N)cc1,-5.6,0.7,-52.0,4.9,98.0*,124.4
Cc1ccc(NC(=O)c2nn(C34CC5CC(CC(C5)C3)C4)cc2[N+](=O)[O-])cc1,-3.9,-6.1,9.7,-5.1,3.6,84.8
COc1ccc(N(C(=O)Cn2nnc(-c3ccc(C)o3)n2)C(C(=O)NC2CCCC2)c2ccncc2)cc1 (stereo not drawn),7.5,-7.2,-2.6,-1.4,-1.6,97.9
